Measured values from publication PMC7819943, “Rice protein-binding microarrays: a tool to detect cis-acting elements near promoter regions in rice”.
Whole data set: some 39,000 sequences, median “fluorescence intensity (a.u.)” near 4,300, cut for the highest 2% near 39,000. Many of the other results were omitted from the sample, so the highest values are more common in it than they were.

Target: T1, OsSMF1 (Oryza sativa, UniProt Q6ZLB0 1-436)
T1 sequence: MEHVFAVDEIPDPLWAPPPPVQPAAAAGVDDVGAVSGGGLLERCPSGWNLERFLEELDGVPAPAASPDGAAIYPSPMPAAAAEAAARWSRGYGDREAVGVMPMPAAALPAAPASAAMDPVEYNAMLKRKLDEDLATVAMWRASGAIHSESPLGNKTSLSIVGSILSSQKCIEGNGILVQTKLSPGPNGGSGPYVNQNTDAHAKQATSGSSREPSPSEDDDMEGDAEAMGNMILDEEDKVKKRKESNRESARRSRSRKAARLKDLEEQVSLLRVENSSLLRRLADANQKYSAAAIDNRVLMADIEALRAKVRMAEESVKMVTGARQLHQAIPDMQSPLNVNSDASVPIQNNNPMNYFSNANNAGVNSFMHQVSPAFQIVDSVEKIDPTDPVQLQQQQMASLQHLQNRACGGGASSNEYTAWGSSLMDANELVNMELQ
Experiment: protein-binding microarray (RPBM); PBS, 2% BSA, 51.3 ng/ul salmon testes DNA, 50 uM zinc acetate, 200 nM TF, 25 C, 1 h; high values mean tight binding
Conditions: protein: recombinant; tags: N-terminal polyhistidine and DsRed monomer fusion (pET32a); chain copies: 2; label: CyDye5-dUTP incorporated in the synthesized complementary strand; 3' TTTTT single-stranded linker to array surface; dsDNA, one strand shown
Summary of the method: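 Binding signal is reported as fluorescence intensity per feature (arbitrary units) from an Axon 4000B scanner. Incubation used 200 nM of each Ni–NTA-purified, N-terminally polyhistidine- and DsRed-fused transcription factor from E. coli BL21-CodonPlus on a double-stranded custom Agilent array for 1 h at 25 °C, with 50 µM zinc acetate in the buffer, followed by washing.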

Compared with “TTTGTCCTACGTGGCGTACGCGTGGCAATCCAGTCATAATCGGAGTCACCTAGTGCAG”, “ATTCGGTGGGTTGAGGCAGTGATGTGGTGAGAGGAGAAAGCGGAGTCACCTAGTGCAG” is lower in binding signal: 20400 fluorescence intensity (a.u.) for the first, 3440 fluorescence intensity (a.u.) for the second.

First: GAAAGTGGACGCGCGCGGTCTGGCGTCACCTGGGCCGAAACGGAGTCACCTAGTGCAG
Second: CTGCCCAACAAAGTCCAGAAACTTCACGACATTCAATTGCCGGAGTCACCTAGTGCAG
The binding signal of the first is lower: 3320 fluorescence intensity (a.u.) for the first, 22600 fluorescence intensity (a.u.) for the second.

Compared with “TACTATAGACTAGCAAATGCCAAATGACAAATTGCCAAGTCGGAGTCACCTAGTGCAG”, “TCACGCTGACCAAACACCATCTGTTATTCTGTTTGTTTGTCGGAGTCACCTAGTGCAG” is lower in binding signal: 15800 fluorescence intensity (a.u.) for the first, 3640 fluorescence intensity (a.u.) for the second.

First: ATTCAGTGCAGCAGCTGCAGGCCAAGCAGGCAGCACAGCACGGAGTCACCTAGTGCAG
Second: ACTGTTATTCCTACAGGCCAAAGCTGACCTAACCAATTCACGGAGTCACCTAGTGCAG
The binding signal of the first is lower: 3610 fluorescence intensity (a.u.) for the first, 46800 fluorescence intensity (a.u.) for the second.

First: GTAGCTGTTAAGTTCCATCTCGTCAGCAGCTGCCTGCAGACGGAGTCACCTAGTGCAG
Second: CTGTGAGTTCGTTGTCTGAGTGAGAGCTGGACGTGCTGCACGGAGTCACCTAGTGCAG
The binding signal of the first is lower: 3210 fluorescence intensity (a.u.) for the first, 33000 fluorescence intensity (a.u.) for the second.

Going from “GATGAGATGAGGGAGATACCATCAGACTTGCACCAGATGGCGGAGTCACCTAGTGCAG” to “GACTTGCGGCCACGGAGTCAGGGCCGTGCACGTGGAGGTACGGAGTCACCTAGTGCAG”, the binding signal rises from 3660 fluorescence intensity (a.u.) to 4910 fluorescence intensity (a.u.).

Going from “CATGGCCACGTCCGCCACCTTGCGGATGCCGGAGGGTAAGCGGAGTCACCTAGTGCAG” to “CCATGGCACCTCCTCCTACGCCAGCACCGCTGCCGTGATGCGGAGTCACCTAGTGCAG”, the binding signal falls from 41400 fluorescence intensity (a.u.) to 4800 fluorescence intensity (a.u.).

Compared with “CGGACTGAGCTGCCTCGCCCGCCTCCGAGCAGTTGGGGAACGGAGTCACCTAGTGCAG”, “CGTCGATGGCGTGCGTGAGAGCCTCCACGCCTTGCTGCCGCGGAGTCACCTAGTGCAG” is lower in binding signal: 40900 fluorescence intensity (a.u.) for the first, 4660 fluorescence intensity (a.u.) for the second.

Going from “CTGAGCTGCCACCTCCGCCGCCGCCAGCATGATGGCCTTGCGGAGTCACCTAGTGCAG” to “TCGCTGCCCTCCCGCCCGTTGGCCGAAGGGGAAGAAGGGGCGGAGTCACCTAGTGCAG”, the binding signal falls from 42500 fluorescence intensity (a.u.) to 36900 fluorescence intensity (a.u.).

Going from “CCCATGGCGTGCCACTCCGGCGGTCCGGCCGCCACGTCAGCGGAGTCACCTAGTGCAG” to “TGAGGGCCGCCACGTCCTCATGGCCTCCGCCCCATCGGAGCGGAGTCACCTAGTGCAG”, the binding signal falls from 38500 fluorescence intensity (a.u.) to 7660 fluorescence intensity (a.u.).

Compared with “GTGGCCACTTGCATCAGCCGGCCATGAGTGGAGGGGTAAGCGGAGTCACCTAGTGCAG”, “TCTGACTGCCTCCGTCACTCCGTGCCTCGTTGGGAGCAGCCGGAGTCACCTAGTGCAG” is lower in binding signal: 49700 fluorescence intensity (a.u.) for the first, 5300 fluorescence intensity (a.u.) for the second.

First: TCATACACATACAACTTTTCAGTCACATCATTTACAATTTCGGAGTCACCTAGTGCAG
Second: AAACACTGAAATTTTAGCATCACGAAGTTCTCACCGAGACCGGAGTCACCTAGTGCAG
The binding signal of the first is higher: 29000 fluorescence intensity (a.u.) for the first, 5200 fluorescence intensity (a.u.) for the second.

First: GGGTTCGATTCCCCGCACCTCCAATATAAAACGTTTTCTTCGGAGTCACCTAGTGCAG
Second: GAGTCCGGCGTGATGCCGTGATGACGCCGCAACGCGGCATCGGAGTCACCTAGTGCAG
The binding signal of the first is lower: 3420 fluorescence intensity (a.u.) for the first, 9060 fluorescence intensity (a.u.) for the second.

Going from “AGCATGCACCTTGATCACGGGAACGAGCTAGCGAGAGGCACGGAGTCACCTAGTGCAG” to “ACAAACGAACAAGACATGAAGCCGATGAGTCCAGCAGAGCCGGAGTCACCTAGTGCAG”, the binding signal falls from 3720 fluorescence intensity (a.u.) to 3170 fluorescence intensity (a.u.).

Compared with “GTTAATGGTGACTTTATTTTCGTCTGTTACAAAACGGAAGCGGAGTCACCTAGTGCAG”, “GATTAATTGATTTATTTCTTTCTGCTTTACCCGGTCGCCACGGAGTCACCTAGTGCAG” is higher in binding signal: 3250 fluorescence intensity (a.u.) for the first, 19200 fluorescence intensity (a.u.) for the second.

Going from “TGGGAGCGCTGGGGCTGGCCATCTCTCCTTGCCTGCTGTGCGGAGTCACCTAGTGCAG” to “CACCCATCTCCTTGCCGGCCTCTCCACCCCGCCTCTTTCGCGGAGTCACCTAGTGCAG”, the binding signal falls from 29400 fluorescence intensity (a.u.) to 19000 fluorescence intensity (a.u.).

Going from “GCTGGCCCATCTCCTTGCCCACCCATGGGCCTGAAAGCCGCGGAGTCACCTAGTGCAG” to “ATTGATGTTACATGCCTCGCAAGCGATGACACGGCAAGCTCGGAGTCACCTAGTGCAG”, the binding signal falls from 49900 fluorescence intensity (a.u.) to 5060 fluorescence intensity (a.u.).

Going from “AGCTCAGCTGTCACGGTGTCACCTGTCAGCGCCCACAACTCGGAGTCACCTAGTGCAG” to “GGCGAAGAATGCAGACATGACACGGACCCATCGACGCGGGCGGAGTCACCTAGTGCAG”, the binding signal falls from 6140 fluorescence intensity (a.u.) to 3340 fluorescence intensity (a.u.).

Compared with “AGTGGAAGCAGGTCTTTTACTGATCGATCAAGGTCTGATGCGGAGTCACCTAGTGCAG”, “CTCATCTCAAGCTTTTCTCTCTCTCTCTCTCTTTGCACTACGGAGTCACCTAGTGCAG” is lower in binding signal: 16800 fluorescence intensity (a.u.) for the first, 4680 fluorescence intensity (a.u.) for the second.

Compared with “GAGCTTCTGACTCATCTTTACTAGGAAGGGTCTTTTCAAGCGGAGTCACCTAGTGCAG”, “CGCCGTCGACACGTGGGGCCCCTCCTCCCGCCGCCGCCGCCGGAGTCACCTAGTGCAG” is lower in binding signal: 39100 fluorescence intensity (a.u.) for the first, 9020 fluorescence intensity (a.u.) for the second.

Compared with “GACTACGCGTACGCCACGCCACAACGCTTCTCGCTCTCCCCGGAGTCACCTAGTGCAG”, “TTAGCAAGTGCCTATGTGAGGATATAGCAATATTTCAATGCGGAGTCACCTAGTGCAG” is higher in binding signal: 4510 fluorescence intensity (a.u.) for the first, 42200 fluorescence intensity (a.u.) for the second.

Going from “TATATTCAATGCTATGTTTAATGAAACTAATTTGGATATTCGGAGTCACCTAGTGCAG” to “TTAATAGTATAGTAAGCAATTGTTGTATGAATTGGCTATTCGGAGTCACCTAGTGCAG”, the binding signal falls from 65100 fluorescence intensity (a.u.) to 27200 fluorescence intensity (a.u.).

Going from “CTCTCCTACAATAGGATGGACTATGTGACGTAGCACAATGCGGAGTCACCTAGTGCAG” to “GGATATGTATAACAATGTGGGTCAGCAATATTGAACTATGCGGAGTCACCTAGTGCAG”, the binding signal falls from 7860 fluorescence intensity (a.u.) to 3650 fluorescence intensity (a.u.).

Compared with “ACAATTTTAATGAAATCGTACATTATACTATATATGTTTTCGGAGTCACCTAGTGCAG”, “CTATATTAATTAATGAATTAGCAATTGGATGTACCAATTTCGGAGTCACCTAGTGCAG” is higher in binding signal: 3150 fluorescence intensity (a.u.) for the first, 41000 fluorescence intensity (a.u.) for the second.

Going from “TAATGAATTAGGGCATTGGATGTACCAACTTATGTTATATCGGAGTCACCTAGTGCAG” to “CAAATATATTATCAAAATATATTCAATGCTAAATTTAATGCGGAGTCACCTAGTGCAG”, the binding signal falls from 23300 fluorescence intensity (a.u.) to 5300 fluorescence intensity (a.u.).

Compared with “CCCGTGACGTGTCGGCATCGGAGGGCCCCTCGTCGGGGTCCGGAGTCACCTAGTGCAG”, “GGTCCCGTCAGGGAAGGACCCCACGTCCTCGGTTCCATTCCGGAGTCACCTAGTGCAG” is lower in binding signal: 10200 fluorescence intensity (a.u.) for the first, 3910 fluorescence intensity (a.u.) for the second.

Going from “GAGCAGTAATGCGTGTGCGGCGATTGGCACGTGCATGGTGCGGAGTCACCTAGTGCAG” to “CTCCTTGGCCCGTTTGGTCTCTGTGTGGGTTGGTAAAGACCGGAGTCACCTAGTGCAG”, the binding signal falls from 3780 fluorescence intensity (a.u.) to 3330 fluorescence intensity (a.u.).
